Screening results as filed in PubChem.
The sample as a whole holds a higher share of hits than the screen did.
AmpC inh detg: qHTS Inhibitors of AmpC Beta-Lactamase (assay with detergent); P00811; AmpC hydrolysis of nitrocefin, absorbance 480 nm, 0.01% Triton; Potency, µM (top dose mostly 114 µM), for inactives: at the top dose activity change, negative = inhibition, actives largely listed as inhibitors; 370,000 compounds, 0.041% hits;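 further: 0% = no-compound wells and -100% = no-enzyme wells; nearly all actives have a fitted effect of over 25% in size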
Target sequence (P00811 whole entry, looked up): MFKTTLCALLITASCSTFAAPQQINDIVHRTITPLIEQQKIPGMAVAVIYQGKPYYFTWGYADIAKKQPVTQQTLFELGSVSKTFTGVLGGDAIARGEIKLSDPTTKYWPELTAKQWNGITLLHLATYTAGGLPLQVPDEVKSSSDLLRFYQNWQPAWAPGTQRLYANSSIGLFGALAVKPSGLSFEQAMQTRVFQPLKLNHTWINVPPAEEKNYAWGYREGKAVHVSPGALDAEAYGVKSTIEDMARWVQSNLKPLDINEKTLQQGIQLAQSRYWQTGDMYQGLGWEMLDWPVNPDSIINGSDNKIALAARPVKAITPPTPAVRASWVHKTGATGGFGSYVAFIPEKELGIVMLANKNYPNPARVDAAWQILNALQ
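AmpC (5.3 nM in the dispensed reagent) in 20 mM phosphate pH 7.0 with 0.01% (detergent screen) or 0.0001% Triton X-100 was preincubated with compounds for 15 min at room temperature. Nitrocefin was then added from an 800 uM solution, and hydrolysis was followed at 480 nm.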
AmpC no deterg: qHTS Inhibitors of AmpC Beta-Lactamase (assay without detergent); Potency, µM (top dose mostly 57.1 µM), for the others: at the highest dose activity change, negative = inhibition, hits mostly inhibitors; 330,000 compounds, 0.52% hits; AmpC nitrocefin hydrolysis, absorbance 480 nm, 0.0001% Triton;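 further: plate controls were no compound for no effect and no enzyme for full effect; nearly all actives have a fitted effect of over 20% in size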
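AmpC (5.3 nM in the dispensed reagent) in 20 mM phosphate pH 7.0 with 0.01% (detergent screen) or 0.0001% Triton X-100 was preincubated with compounds for 15 min at room temperature. Nitrocefin was then added from an 800 uM solution, and hydrolysis was followed at 480 nm.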
An asterisk follows results filed as active; ? = inconclusive; · = not tested or not shown. The call rests on the fitted dose curve; in most records, active means well fitted curve in the direction sought with a large enough effect; inconclusive means small, poorly fitted or top-dose-only effect, or another doubt; inactive means no such curve, though single readings can be large; an effect the other way counts as inactive or inconclusive. Potency means the concentration at half of the fitted maximal effect.

SMILES	AmpC inh detg	AmpC no deterg
O=C(NCCS(=O)(=O)N1CCN(c2cccc(Cl)c2)CC1)C(c1ccccc1)c1ccccc1	0%	·
CCN(CC)c1ccc2c(Cl)cc(=O)oc2c1	0%	-17%
COc1cccc(/C=N/NC(=O)c2ccc(=O)n(C)c2)c1OC	7%	-9%
O=C1c2cccc3cccc(c23)C(=O)N1OS(=O)(=O)c1ccccc1	-3%	?
COc1ccc(OC)c(CCNC(=O)Cn2sc3nc(C)cc(C)c3c2=O)c1	50µM*	?
COC(=O)CN1C(=O)c2cccc3cccc1c23	-7%	-9%
C=CCc1ccccc1OCc1nc2ccc(C)cc2[nH]1	15%	·
Cc1cc(NC(=O)CSCC(=O)OCC(=O)c2cccc(Br)c2)no1	1%	32µM*
CC(C)CN1CCc2nc(N3CCN(C)CC3)ncc2C1	8%	·
N#Cc1c(Cl)nsc1NN	-3%	1.4µM*
Cc1ccc(NC(=O)C2COc3ccccc3O2)cc1 (stereo not given)	-6%	-15%
COc1ccc(Cl)cc1NC(=O)Cn1c2ncccc2c(=O)n1-c1ccc(C)c(C)c1	2%	·
O=C(O)COc1ccc(/C=N/NC(=O)c2ccc(-c3csc(Nc4ccc(Cl)cc4)n3)cc2)cc1	?	-54%
Cc1cc(C)c2c(=O)n(CC(=O)NC3CCCC3)sc2n1	?	-28%
CCOC(=O)C1CCN(C(c2cccc(OC)c2)c2sc3nc(C)nn3c2O)CC1 (stereo not given)	?	10µM*
O=C(CN1C(=O)c2cccnc2Oc2ccc(Cl)cc21)Nc1cccc(C(F)(F)F)c1	4%	·
COc1cccc(CNC(=O)c2cc3c(s2)-c2c(C)cccc2OC3)c1	-2%	·
COc1ccc(OC)c(CNC(=O)Cn2nc(C)c3nn(-c4ccc(Cl)cc4)c(C)c3c2=O)c1	10%	·
Cc1ccc(-c2nc(CS(=O)(=O)CC(=O)N3CCN(c4ccccc4)CC3)c(C)o2)cc1	21%	·
CCOC(=O)Cn1c(=O)oc2cc(S(=O)(=O)NCCCc3ccccc3)ccc21	?	-9%
Cc1ccccc1NC(=O)Cc1nc(COC(=O)c2cccc(O)c2)cs1	5%	-31%
Cc1ccc(NC(=O)C2=CC(c3ccc4c(c3)OCO4)=NS(=O)(=O)N2C)cc1	18%	·
C/C(=N\NC(=O)C1CCCN(S(=O)(=O)c2ccccc2)C1)c1ccncc1 (stereo not given)	4%	-18%
O=C(CCCn1c(=O)[nH]c2ccsc2c1=O)N1CCN(c2cccc(C(F)(F)F)c2)CC1	4%	·
CC1CCN(S(=O)(=O)c2cn(CC(=O)Nc3ccc(F)c(Cl)c3)c(=O)c3ccccc23)CC1	19%	·
SMILES	AmpC inh detg	AmpC no deterg
COc1cccc2c(C)cc3nnc(SCC(=O)Nc4ccc(C)cc4)n3c12	-1%	·
CCc1cccc(NC(=O)Nc2cccs2)c1	-3%	16µM*
Cc1ccc(-n2ncc(C(=O)NCCCN3CCCCC3)c2C2CCN(C(=O)OC(C)(C)C)CC2)cc1	-1%	·
O=S(=O)(c1ccc(Cl)cc1)c1nc(-c2ccccc2F)oc1NCc1ccccc1	10%	·
Cc1ncc(N=Nc2ccc(F)cc2)c(-c2ccc(Cl)cc2)n1	1%	0.4µM*
O=C(N/N=C/c1ccncc1)c1cc2ccccc2cc1O	5%	-14%
COc1ccc(CCNC(=O)c2c[nH]n3c(=O)c(Cc4ccccc4Cl)c(C)nc23)cc1OC	3%	·
CCN=c1scc(C)n1/N=C/c1ccc(O)c(O)c1O	-3%	10µM*
O=S(=O)(c1ccc2c(c1)OCCCO2)N1CCNCC1	?	-5%
O=C(CSc1cn(CCNC(=O)c2cccs2)c2ccccc12)NC1CCCC1	?	28µM*
CCn1c(CCCNC(=O)c2ccc(F)cc2)nc2ccccc21	?	35µM*
CCCN1CCN(CC2=C(C(=O)OCC)C(c3ccc(OC(C)C)cc3)NC(=O)N2)CC1 (stereo not given)	3%	·
Cc1ccc(NC(=O)c2noc3c2CCc2ccccc2-3)cc1	2%	-26%
CCOC(=O)c1nc(NCc2ccc(Cl)cc2)c2c(C)noc2n1	8%	·
Cc1ccc(C(CC(=O)c2ccc(Cl)cc2)C(=O)O)cc1 (stereo not given)	-3%	-16%
CC1Cc2nc(SCC(=O)N3CCN(c4ccccc4)CC3)n(C)c(=O)c2S1 (stereo not given)	?	1.6µM*
CC1CCCCN1C(=O)Cn1c(SCC(=O)N(C)c2ccccc2)nc2ccccc21 (stereo not given)	19%	·
O=C(COC(=O)Cc1ccccc1)Nc1cc(S(=O)(=O)N2CCCCC2)ccc1Cl	0%	-23%
CCc1cccc(C)c1NC(=O)c1cnn(-c2ccc(OC)cc2)c1C1CCN(C(=O)OC(C)(C)C)CC1	20%	·
CC1CCCCC1NC(=O)COC(=O)c1c2c(nc3ccccc13)/C(=C/c1ccco1)CC2 (stereo not given)	?	16µM*
CCOC(=O)c1c(NC(=O)c2ccc(S(=O)(=O)N(C)C3CCCCC3)cc2)sc2c1CCN(C(C)C)C2	-4%	·
Cc1cccc(N2CCN(C(=O)Cn3ncc4c3-c3cc(C)ccc3OC4)CC2C)c1 (stereo not given)	1%	·
CCOc1ccccc1-c1noc(CCCC(=O)Nc2cccc(C(F)(F)F)c2)n1	19%	·
Cc1ccc(C)c(S(=O)(=O)ON2C(=O)c3ccccc3C2=O)c1	50µM*	-13%
CCOc1cc(/C=N/NC(=O)c2ccc(-c3csc(Nc4ccc(C)cc4)n3)cc2)ccc1OCC(=O)O	-2%	1.4µM*
SMILES	AmpC inh detg	AmpC no deterg
C/C(=N\NC(=O)C1CCCN(S(=O)(=O)c2ccccc2)C1)c1ccccn1 (stereo not given)	1%	3.2µM*
O=C(Nc1ccc(F)cc1)C1C2CCC3C(CCC21)C3(Cl)Cl (stereo not given)	3%	14µM*
CC(=O)c1c(NC(=O)c2ccccc2)[nH]c(-c2ccccc2)nc1=S	?	22µM*
Cc1cccc(NC(=O)CSc2nc3c(oc4ccccc43)c(=O)n2-c2ccccc2)c1C	4%	·
CSc1ccc(C2c3[nH]c4ccccc4c3CCN2C(=O)CCC2CCCC2)cc1 (stereo not given)	-3%	·
COc1ccc(NC(=O)c2csc(Cc3ccc(Cl)cc3)n2)cc1	-1%	-16%
CCn1c(=S)sc2c(=O)n(CC(=O)Nc3ccc(Cl)cc3)c(C)nc21	-3%	7.1µM*
Cc1nc(S(=O)(=O)c2ccc(Cl)cc2)c(NCc2ccccc2)o1	56µM*	-55%
Cc1ccc(C(=O)NNC(=O)CCCN2C(=O)/C(=C/c3ccccc3Cl)SC2=S)cc1	1%	32µM*
COC(=O)c1ccccc1NC(=O)C1CCN(S(C)(=O)=O)CC1	0%	0.16µM*
COc1ccccc1NS(=O)(=O)c1ccc2c(c1)OCCO2	-2%	-13%
CO[C@@]1(NC(=O)Cc2cccs2)C(=O)N2C(C(=O)O)=C(COC(N)=O)CS[C@@H]21	40µM*	-41%
O=C(CNC(=O)c1cccc(Br)c1)N/N=C/c1cc(Br)cc(Br)c1O	5%	11µM*
COc1ccc(NC(=O)Cn2c(=O)oc3cc(S(=O)(=O)N4CCCC4)ccc32)cc1OC	1%	·
